PubChem BioAssay (NCATS)
Inconclusive results are not listed. The source made the active and inactive calls. Calls follow the shape of the dose curve; as a rule, active = well fitted inhibition curve with a large enough effect; inconclusive = small, poorly fitted or top-dose-only effect; inactive = flat fitted curve, though single readings scatter.

The molecules below were run on KB-3-1 (assay: Cytotoxic Profiling of Annotated Libraries Using Quantitative High-Throughput Screening (AID 1296008; also: nearly all actives have a fitted effect of over 60% in size)). Conditions: Five cell lines viability, CellTiter-Glo ATP luminescence, 48-72 h; max response: hits give low values.
Method in brief: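 Compounds were pin-transferred onto cells and incubated 48 or 72 hr at 37 degree Celsius, 95% humidity. CellTiter-Glo was added, plates sat 10 min at room temperature, then ATP-coupled luminescence was imaged as the viability read-out.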
% is scaled to controls: 0 for no effect and ±100 for the full control effect; potency is read from the fitted curve at half-maximal effect.

Row | Compound | max response | Potency | outcome
1 | CC(O)(C(=O)O)C1CCC2(C)C1CCC1(C)C2CCC2C3(C)CCC(O)C(C)(COC4OC(CO)C(O)C(O)C4O)C3CCC21C (stereo not given) | 1.95% (inactive) |  | 
2 | CC(=O)O[C@H]1CC(C)(C)CC2[C@]13CO[C@@]21CCC2[C@@]4(C)CC[C@H](O[C@@H]5OC[C@H](O[C@@H]6O[C@H](CO)[C@@H](O)[C@H](O)[C@H]6O[C@@H]6OC[C@@H](O)[C@H](O)[C@H]6O)[C@H](O)[C@H]5O[C@@H]5O[C@H](CO)[C@@H](O)[C@H](O)[C@H]5O)[C@@](C)(CO)C4CC[C@@]2(C)[C@]1(C)C[C@H]3O (stereo not given in full) | 4.15% (inactive) |  | 
3 | CC(=O)CC(=O)Nc1ccc(Cl)c(C(F)(F)F)c1 |  | 23.1 µM (active) | 
4 | CC(NC(=O)Cc1cc(F)cc(F)c1)C(=O)NC1C(=O)N(C)c2ccccc2-c2ccccc21 (stereo not given) |  | 16.4 µM (active) | 
5 | N#Cc1ccc(COc2ccc(-c3cccc4nc(NC(=O)C5CC5)nn34)cc2)cn1 | -6.55% (inactive) |  | 
6 | C=C1C(=O)O[C@@H]2[C@H]3C(C)=CC(=O)C3=C(C)[C@@H](OC(=O)/C(C)=C\C)[C@H](O)[C@@H]12 | 5.28% (inactive) |  | 
7 | C=C1C(=O)O[C@H]2CC(=C)[C@H]3CC[C@@](C)(O)[C@@H]3CC12 (stereo not given in full) | -21.5% (inactive) |  | 
8 | C=C(C)[C@@H]1CC=C(COC(=O)NC(=O)c2ncn3c(=O)n(C)nnc23)CC1 | 2.36% (inactive) |  | 
9 | CC1(C)CN(C(=O)c2ccc(-c3cccc4nc(NC(=O)C5CC5)nn34)cc2)C1 |  |  | inactive
10 | CCN(CC)C(=O)c1ccc(Nc2nc(OCC3CCCCC3)c3[nH]cnc3n2)cc1 |  | 14.6 µM (active) | 
